The whole screen tested about 39,000 compounds, of which about 3,300 (8.5%) were called active. The sample holds actives, similar compounds and a random draw of the others, so the mix is not that of the screen.

Cytotoxicity call data for 40 molecules are collected here from the antibiotic and cytotoxicity screens of Wong et al. (2023).

In this assay the test system is HepG2. Kind of assay: cytotoxicity call (relative viability < 0.9). The settings on record: 10 µM.
With `Cc1ccc(S(=O)(=O)Nc2ccc3c(c2)CC(=O)N([C@@H](C)CO)C[C@H](C)[C@@H](CN(C)S(=O)(=O)c2ccc(F)cc2)O3)cc1`, the cytotoxicity call was “inactive”.

On to `C[C@@H]1CCCCO[C@H](CN(C)Cc2ccccc2)[C@@H](C)CN([C@@H](C)CO)C(=O)c2cc(NS(=O)(=O)c3cccs3)ccc2O1`, for which the cytotoxicity call is “inactive”.

Consider `COc1ccc(S(=O)(=O)Nc2ccc3c(c2)C(=O)N([C@@H](C)CO)C[C@H](C)[C@@H](CN(C)Cc2ccc(Cl)c(Cl)c2)O3)cc1`, for which the cytotoxicity call was “inactive”.

Regarding `C[C@H](CO)N1C[C@H](C)[C@H](CN(C)Cc2ccc(C(F)(F)F)cc2)Oc2ccc(NS(=O)(=O)c3ccc(Cl)cc3)cc2C1=O`, the cytotoxicity call is “active”.

As for `C[C@H](O)C#Cc1ccc2c(c1)O[C@@H](CN(C)C(=O)c1ccncc1)[C@H](C)CN([C@H](C)CO)S2(=O)=O`, the cytotoxicity call is “inactive”.

In the case of `C[C@H](CO)N1C[C@H](C)[C@H](CN(C)S(=O)(=O)c2ccccc2)Oc2ccc(NC(=O)c3ccncc3)cc2CC1=O`, the cytotoxicity call was “inactive”.

For `COc1ccc(NC(=O)Nc2ccc3c(c2)C(=O)N([C@H](C)CO)C[C@@H](C)[C@H](CN(C)S(=O)(=O)c2ccc(F)cc2)OCCCC[C@H](C)O3)cc1`, the cytotoxicity call was “active”.

For the molecule `C[C@@H]1CCCCO[C@H](CN(C)Cc2ccc(C(F)(F)F)cc2)[C@H](C)CN([C@@H](C)CO)C(=O)c2cc(NC(=O)Nc3ccc(F)cc3)ccc2O1`, the cytotoxicity call was “active”.

On to `O=C(C[C@@H]1C[C@H]2c3cc(NC(=O)c4ccc5c(c4)OCO5)ccc3O[C@H]2[C@H](CO)O1)NCc1ccc(Oc2ccccc2)cc1`, for which the cytotoxicity call was “inactive”.

Turning to `COc1ccc(CN(C)C[C@@H]2OCCCC[C@H](C)Oc3ccc(NC(=O)Nc4ccc(OC)cc4)cc3C(=O)N([C@@H](C)CO)C[C@H]2C)cc1`, the cytotoxicity call was “active”.

As for `C[C@@H]1CCCCO[C@@H](CN(C)C(=O)c2ccncc2)[C@H](C)CN([C@@H](C)CO)C(=O)c2cc(NS(C)(=O)=O)ccc2O1`, the cytotoxicity call is “inactive”.

Regarding `C[C@@H]1CCCCO[C@H](CN(C)Cc2ccncc2)[C@@H](C)CN([C@H](C)CO)C(=O)c2cc(NC(=O)C3CCCCC3)ccc2O1`, the cytotoxicity call is “inactive”.

Turning to `C=CCOC(=O)[C@@H]1[C@H]2C(=O)O[C@H](c3ccccc3)[C@H](c3ccccc3)N2[C@H](c2ccc(OCCOC(=O)[C@@H]3C[C@@H]4C(=O)NCC(=O)N4[C@@H]3c3cccc(OCCO)c3)cc2)[C@@]12C(=O)Nc1ccccc12`, the cytotoxicity call is “inactive”.

Turning to `CCCCCCCCCCCCCCCC[N+](C)(C)Cc1ccccc1.[Cl-]`, the cytotoxicity call is “active”.

For the molecule `C[C@@H]1CCCCO[C@@H](CN(C)C)[C@@H](C)CN([C@H](C)CO)C(=O)c2cc(NS(=O)(=O)c3cn(C)cn3)ccc2O1`, the cytotoxicity call is “inactive”.

With `CNC(C)C1CCC(N)C(OC2C(N)CC(N)C(OC3OCC(C)(O)C(NC)C3O)C2O)O1.O=S(=O)(O)O` (stereo not given), the cytotoxicity call is “active”.

On to `CO[C@@H](CN(C)C(=O)C1CCOCC1)[C@H](C)CN(C(=O)Nc1ccc(C(F)(F)F)cc1)[C@@H](C)CO`, for which the cytotoxicity call was “inactive”.

For `C[C@H]1CN([C@@H](C)CO)C(=O)c2c(c3ccccc3n2C)-c2ccccc2CO[C@@H]1CN(C)Cc1ccc2c(c1)OCCN2C`, the cytotoxicity call is “active”.

Take `C[C@H](CO)N1C[C@H](C)[C@@H](CN(C)Cc2ccc(Cl)c(Cl)c2)Oc2c(NC(=O)Nc3ccc(C(F)(F)F)cc3)cccc2C1=O`: the cytotoxicity call is “active”.

On to `O=c1cn[nH]c(NC2CCCC2)n1`, for which the cytotoxicity call was “inactive”.

In the case of `O=C(O)CC(CC(=O)O)C(=O)O`, the cytotoxicity call was “inactive”.

On to `C[C@@H]1CN([C@@H](C)CO)C(=O)c2cc(C#C[C@@H](C)O)cnc2O[C@H]1CN(C)Cc1cncnc1`, for which the cytotoxicity call was “inactive”.

As to `COc1ccc(S(=O)(=O)Nc2ccc3c(c2)CC(=O)N([C@@H](C)CO)C[C@H](C)[C@@H](CN(C)C(=O)NC(C)C)O3)cc1`, the cytotoxicity call is “inactive”.

`C[C@H](CO)N1C[C@H](C)[C@@H](CN(C)S(=O)(=O)c2ccc(F)cc2)Oc2ccc(NS(=O)(=O)c3ccccc3)cc2CC1=O`: the cytotoxicity call is “inactive”.

Take `CC(C)(C)OC(=O)C[C@@H]1CC=CC[C@H](CC(=O)N[C@@H](CO)Cc2ccccc2)C(=O)N2CCC[C@@H]2COC1=O`: the cytotoxicity call was “inactive”.

In the case of `COc1ccc(NC(=O)N(C)C[C@@H]2OCCCC[C@H](C)Oc3ccc(NC(=O)c4ccccc4)cc3C(=O)N([C@H](C)CO)C[C@@H]2C)cc1`, the cytotoxicity call was “inactive”.

For `C[C@H]1[C@H](NC(=O)/C(=N\OC(C)(C)C(=O)O)c2csc(N)n2)C(=O)N1S(=O)(=O)O`, the cytotoxicity call was “inactive”.

With `O=C(CS)NCCCCCCNC(=O)[C@@H]1C[C@@H]2C(=O)N[C@@H](Cc3ccccc3)C(=O)N2[C@@H]1c1ccc(O)cc1`, the cytotoxicity call is “inactive”.

With `C[C@H](CO)N1C[C@H](C)[C@@H](CN(C)C(=O)Nc2ccc3c(c2)OCO3)OCCCC[C@H](C)Oc2ccc(NC(=O)Nc3cccc4ccccc34)cc2C1=O`, the cytotoxicity call is “inactive”.

For the molecule `OCc1ccc(-c2cccs2)cc1`, the cytotoxicity call is “inactive”.

Consider `C[C@H]1CNC(=CC(=O)c2ccccc2)C(=O)N1`, for which the cytotoxicity call was “inactive”.

On to `Cc1ccc(S(=O)(=O)N(C)C[C@H]2Oc3ccc(NC(=O)CCCN(C)C)cc3C(=O)N([C@@H](C)CO)C[C@H]2C)cc1`, for which the cytotoxicity call is “inactive”.

Regarding `C[C@@H]1CN([C@H](C)CO)C(=O)c2cccc(NC(=O)Nc3cccc4ccccc34)c2O[C@@H]1CN(C)Cc1ccc(Oc2ccccc2)cc1`, the cytotoxicity call is “inactive”.

As for `CNC(=O)c1ccc(CO)cc1`, the cytotoxicity call was “inactive”.

`COc1ccc(CN(C)C[C@@H]2OCCCC[C@H](C)Oc3ccc(NS(=O)(=O)c4ccc(C)cc4)cc3C(=O)N([C@H](C)CO)C[C@H]2C)cc1`: the cytotoxicity call is “inactive”.

Take `C[C@H](CO)N1C[C@H](C)[C@@H](CN(C)S(=O)(=O)c2ccc(Cl)cc2)OCCCC[C@H](C)Oc2ccc(NC(=O)c3ccncc3)cc2C1=O`: the cytotoxicity call is “inactive”.

In the case of `C[C@H]1CN([C@@H](C)CO)C(=O)c2cc(NC(=O)CCCN(C)C)ccc2O[C@@H]1CN(C)S(=O)(=O)c1cn(C)cn1`, the cytotoxicity call was “inactive”.

In the case of `COc1ccc(S(=O)(=O)Nc2ccc3c(c2)C(=O)N([C@H](C)CO)C[C@@H](C)[C@@H](CN(C)Cc2ccc4c(c2)OCO4)OCCCC[C@@H](C)O3)cc1`, the cytotoxicity call is “inactive”.

With `CN1CCN(C(=O)C[C@H]2CC[C@@H]3[C@H](COC[C@@H](O)CN3S(=O)(=O)c3cccc(Cl)c3)O2)CC1`, the cytotoxicity call was “inactive”.

In the case of `C[C@@H]1CN([C@H](C)CO)C(=O)Cc2cc(NC(=O)Nc3ccc(C(F)(F)F)cc3)ccc2O[C@H]1CN(C)Cc1ccc(C(F)(F)F)cc1`, the cytotoxicity call was “inactive”.
